In the supplement of paper PMC4466140:

B1: unnamed (peptide)
chain: NFFRKKLGIPRKLKR
B2: unnamed (peptide)
chain: PLRRTVMSLPGNHDI

Molecular target: CaNbp2
Assay: SPOT peptide array binding signal intensity (averaged, normalized) (arbitrary units (background-subtracted, floor 0; scale differs between SH3 domains)); higher = stronger binding of the SH3 domain to the peptide
Summary of the method: (§1)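 Peptides were synthetic 15-mers on cellulose membranes, with every cysteine replaced by serine. They were incubated overnight at 4°C with GST-SH3 domains from four yeast species at 10 μg/ml in TBS-based blocking buffer. Binding signal, the replicate-averaged normalized and background-subtracted spot intensity, is in arbitrary units that differ between domains.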

Binder	SPOT peptide array binding signal intensity
B1	189
B2	1640

Molecular target: CaRvs167
Assay: as above
Summary of the method: as §1

Binder	SPOT peptide array binding signal intensity
B1	8.83
B2	110

Molecular target: CaRvs167-3
Assay: as above
Summary of the method: as §1

Binder	SPOT peptide array binding signal intensity
B1	47
B2	20

Molecular target: CaSho1
Assay: as above
Summary of the method: as §1

Binder	SPOT peptide array binding signal intensity
B1	447
B2	837

Molecular target: CaSla1-D1-D2
Assay: as above
Summary of the method: as §1

Binder	SPOT peptide array binding signal intensity
B1	11
B2	247

Molecular target: CaSla1-D3
Assay: as above
Summary of the method: as §1

Binder	SPOT peptide array binding signal intensity
B1	2.5
B2	60.2

Molecular target: ScAbp1
Assay: as above
Summary of the method: as §1

Binder	SPOT peptide array binding signal intensity
B1	146
B2	205

Molecular target: ScBbc1
Assay: as above
Summary of the method: as §1

Binder	SPOT peptide array binding signal intensity
B1	4.5
B2	13

Molecular target: ScBem1-D1
Assay: as above
Summary of the method: as §1

Binder	SPOT peptide array binding signal intensity
B1	14
B2	1.5

Molecular target: ScBzz1-D1
Assay: as above
Summary of the method: as §1

Binder	SPOT peptide array binding signal intensity
B1	9
B2	4.75

Molecular target: ScBzz1-D2
Assay: as above
Summary of the method: as §1

Binder	SPOT peptide array binding signal intensity
B1	13.5
B2	5.75

Molecular target: ScCyk3
Assay: as above
Summary of the method: as §1

Binder	SPOT peptide array binding signal intensity
B1	53
B2	15

Molecular target: ScFus1
Assay: as above
Summary of the method: as §1

Binder	SPOT peptide array binding signal intensity
B1	314
B2	407

Molecular target: ScHof1
Assay: as above
Summary of the method: as §1

Binder	SPOT peptide array binding signal intensity
B1	1.25
B2	≤ 0

Molecular target: ScHse1
Assay: as above
Summary of the method: as §1

Binder	SPOT peptide array binding signal intensity
B1	1910
B2	288

Molecular target: ScLsb1
Assay: as above
Summary of the method: as §1

Binder	SPOT peptide array binding signal intensity
B1	13.5
B2	14.5

Molecular target: ScLsb2
Assay: as above
Summary of the method: as §1

Binder	SPOT peptide array binding signal intensity
B1	8
B2	≤ 0

Molecular target: ScLsb3
Assay: as above
Summary of the method: as §1

Binder	SPOT peptide array binding signal intensity
B1	103
B2	52

Molecular target: ScLsb4
Assay: as above
Summary of the method: as §1

Binder	SPOT peptide array binding signal intensity
B1	3
B2	60

Molecular target: ScMyo3
Assay: as above
Summary of the method: as §1

Binder	SPOT peptide array binding signal intensity
B1	≤ 0
B2	≤ 0

Molecular target: ScMyo5
Assay: as above
Summary of the method: as §1

Binder	SPOT peptide array binding signal intensity
B1	0.5
B2	≤ 0

Molecular target: ScNbp2
Assay: as above
Summary of the method: as §1

Binder	SPOT peptide array binding signal intensity
B1	68
B2	584

Molecular target: ScPex13
Assay: as above
Summary of the method: as §1

Binder	SPOT peptide array binding signal intensity
B1	0.5
B2	177

Molecular target: ScRvs167
Assay: as above
Summary of the method: as §1

Binder	SPOT peptide array binding signal intensity
B1	2.33
B2	51.9

Molecular target: ScSho1
Assay: as above
Summary of the method: as §1

Binder	SPOT peptide array binding signal intensity
B1	473
B2	909

Molecular target: ScSla1-D1-D2
Assay: as above
Summary of the method: as §1

Binder	SPOT peptide array binding signal intensity
B1	38.5
B2	305

Molecular target: ScSla1-D3
Assay: as above
Summary of the method: as §1

Binder	SPOT peptide array binding signal intensity
B1	6.25
B2	404

Molecular target: SpAbp1-D1
Assay: as above
Summary of the method: as §1

Binder	SPOT peptide array binding signal intensity
B1	462
B2	671

Molecular target: SpBbc1
Assay: as above
Summary of the method: as §1

Binder	SPOT peptide array binding signal intensity
B1	3
B2	1.5

Molecular target: SpBzz1-D1
Assay: as above
Summary of the method: as §1

Binder	SPOT peptide array binding signal intensity
B1	50
B2	243

Molecular target: SpBzz1-D2
Assay: as above
Summary of the method: as §1

Binder	SPOT peptide array binding signal intensity
B1	≤ 0
B2	7.25

Molecular target: SpCyk3
Assay: as above
Summary of the method: as §1

Binder	SPOT peptide array binding signal intensity
B1	≤ 0
B2	0.5

Molecular target: SpHof1
Assay: as above
Summary of the method: as §1

Binder	SPOT peptide array binding signal intensity
B1	87
B2	10

Molecular target: SpHof1-2
Assay: as above
Summary of the method: as §1

Binder	SPOT peptide array binding signal intensity
B1	1.25
B2	24.2

Molecular target: SpHof1-3
Assay: as above
Summary of the method: as §1

Binder	SPOT peptide array binding signal intensity
B1	998
B2	261

Molecular target: SpHse1
Assay: as above
Summary of the method: as §1

Binder	SPOT peptide array binding signal intensity
B1	1560
B2	788

Molecular target: SpLsb1
Assay: as above
Summary of the method: as §1

Binder	SPOT peptide array binding signal intensity
B1	25.5
B2	2.25

Molecular target: SpLsb4
Assay: as above
Summary of the method: as §1

Binder	SPOT peptide array binding signal intensity
B1	19
B2	258

Molecular target: SpMyo1
Assay: as above
Summary of the method: as §1

Binder	SPOT peptide array binding signal intensity
B1	0.5
B2	2.5

Molecular target: SpNbp2
Assay: as above
Summary of the method: as §1

Binder	SPOT peptide array binding signal intensity
B1	63.5
B2	392

Molecular target: SpPex13
Assay: as above
Summary of the method: as §1

Binder	SPOT peptide array binding signal intensity
B1	5
B2	40

Molecular target: SpRvs167
Assay: as above
Summary of the method: as §1

Binder	SPOT peptide array binding signal intensity
B1	3.67
B2	48.8

Molecular target: SpSla1-D1-D2
Assay: as above
Summary of the method: as §1

Binder	SPOT peptide array binding signal intensity
B1	≤ 0
B2	1.5

Molecular target: SpSla1-D3
Assay: as above
Summary of the method: as §1

Binder	SPOT peptide array binding signal intensity
B1	17.5
B2	126

Molecular target: AgAbp1
Assay: as above
Summary of the method: as §1

Binder	SPOT peptide array binding signal intensity
B2	206

Molecular target: AgBbc1
Assay: as above
Summary of the method: as §1

Binder	SPOT peptide array binding signal intensity
B2	19.6

Molecular target: AgBem1-D1
Assay: as above
Summary of the method: as §1

Binder	SPOT peptide array binding signal intensity
B2	302

Molecular target: AgBzz1-D1
Assay: as above
Summary of the method: as §1

Binder	SPOT peptide array binding signal intensity
B2	9.5

Molecular target: AgBzz1-D2
Assay: as above
Summary of the method: as §1

Binder	SPOT peptide array binding signal intensity
B2	4.75

Molecular target: AgCyk3
Assay: as above
Summary of the method: as §1

Binder	SPOT peptide array binding signal intensity
B2	≤ 0

Molecular target: AgFus1
Assay: as above
Summary of the method: as §1

Binder	SPOT peptide array binding signal intensity
B2	598

Molecular target: AgHof1
Assay: as above
Summary of the method: as §1

Binder	SPOT peptide array binding signal intensity
B2	6.25

Molecular target: AgHse1
Assay: as above
Summary of the method: as §1

Binder	SPOT peptide array binding signal intensity
B2	302

Molecular target: AgLsb1
Assay: as above
Summary of the method: as §1

Binder	SPOT peptide array binding signal intensity
B2	29.5

Molecular target: AgLsb4
Assay: as above
Summary of the method: as §1

Binder	SPOT peptide array binding signal intensity
B2	4.5

Molecular target: AgMyo5
Assay: as above
Summary of the method: as §1

Binder	SPOT peptide array binding signal intensity
B2	3

Molecular target: AgNbp2
Assay: as above
Summary of the method: as §1

Binder	SPOT peptide array binding signal intensity
B2	396

Molecular target: AgRvs167
Assay: as above
Summary of the method: as §1

Binder	SPOT peptide array binding signal intensity
B2	3.83

Molecular target: AgSho1
Assay: as above
Summary of the method: as §1

Binder	SPOT peptide array binding signal intensity
B2	453

Molecular target: AgSla1-D1-D2
Assay: as above
Summary of the method: as §1

Binder	SPOT peptide array binding signal intensity
B2	24.2

Molecular target: AgSla1-D3
Assay: as above
Summary of the method: as §1

Binder	SPOT peptide array binding signal intensity
B2	6

Molecular target: CaAbp1-D1
Assay: as above
Summary of the method: as §1

Binder	SPOT peptide array binding signal intensity
B2	776

Molecular target: CaAbp1-D2
Assay: as above
Summary of the method: as §1

Binder	SPOT peptide array binding signal intensity
B2	1280

Molecular target: CaBbc1
Assay: as above
Summary of the method: as §1

Binder	SPOT peptide array binding signal intensity
B2	154

Molecular target: CaBem1-D1
Assay: as above
Summary of the method: as §1

Binder	SPOT peptide array binding signal intensity
B2	200

Molecular target: CaBzz1-D1
Assay: as above
Summary of the method: as §1

Binder	SPOT peptide array binding signal intensity
B2	172

Molecular target: CaBzz1-D2
Assay: as above
Summary of the method: as §1

Binder	SPOT peptide array binding signal intensity
B2	62.4

Molecular target: CaCyk3
Assay: as above
Summary of the method: as §1

Binder	SPOT peptide array binding signal intensity
B2	17

Molecular target: CaFus1
Assay: as above
Summary of the method: as §1

Binder	SPOT peptide array binding signal intensity
B2	1290

Molecular target: CaHof1
Assay: as above
Summary of the method: as §1

Binder	SPOT peptide array binding signal intensity
B2	0.375

Molecular target: CaHse1
Assay: as above
Summary of the method: as §1

Binder	SPOT peptide array binding signal intensity
B2	106

Molecular target: CaLsb1
Assay: as above
Summary of the method: as §1

Binder	SPOT peptide array binding signal intensity
B2	0.5

Molecular target: CaLsb4
Assay: as above
Summary of the method: as §1

Binder	SPOT peptide array binding signal intensity
B2	493

Molecular target: CaMyo5
Assay: as above
Summary of the method: as §1

Binder	SPOT peptide array binding signal intensity
B2	19.6
